Screens deposited in PubChem by National Center for Advancing Translational Sciences (NCATS).
This is a sample that favours compounds with a hit; in the whole collection about 21% have one here.
Cycloheximide cs = affects cycloheximide protein synthesis inhibition readout, counter-screen. cell reporter, cycloheximide protein synthesis inhibition counterscreen. max response, %. 12% of 300,000 active; in the data active means max response mostly above about 13%, no sharp cut-off; inactive means mostly below about 14%; further: read at 38.3 µM for the half of the compounds with a filed dose; 0% is about no effect
NS1 inh = inhibitors of influenza NS1 protein function | Potency, µM (top dose mostly 46.1 µM), for the others: top-dose activity, positive = more growth | 0.4% of 270,000 active | AID 2326; further: potency means the concentration at half of the fitted maximal effect; actives are rising curves; nearly all actives have a fitted effect of over 50% in size
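Growth recovery, yeast-based: influenza A NS1 expressed in S. cerevisiae causes slow growth, and suppressors are detected by OD600. The parent strain without NS1 is used as positive control.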
Pf growth 48h = P. falciparum growth inhibition at 48 hours (one generation). P. falciparum luciferase growth in erythrocytes, 48 h. Potency, µM (top dose mostly 28.7 µM), inactives show at the top dose activity change, negative = inhibition, most hits filed as inhibitors. 5.9% of 310,000 active; active means well fitted inhibition curve with a large enough effect; inconclusive means small, poorly fitted or top-dose-only effect, or another doubt; inactive means no such curve, though single readings can be large or run the other way; further: potency means the concentration at half of the fitted maximal effect; on the % scale 0 is the no-effect control and ±100 the full control effect
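Firefly luciferase activity from engineered P. falciparum reports growth; inhibitors lower the luminescent signal. Cultures contained 2% hematocrit erythrocytes at 0.1% final parasitemia.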
Pf growth 96h = P. falciparum growth inhibition at 96 hour, primary screen for plastid delayed-death inhibitors. P. falciparum luciferase reporter growth, 96 h. Potency, µM (doses to about 28.7 µM), inactives show at the highest dose activity change, negative = inhibition, usual class: inhibitors. 6.9% of 320,000 active; active means well fitted inhibition curve with a large enough effect; inconclusive means small, poorly fitted or top-dose-only effect, or another doubt; inactive means no such curve, though single readings can be large or run the other way; further: potency means the concentration at half of the fitted maximal effect; on the % scale 0 is the no-effect control and ±100 the full control effect
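Readout is luminescence from an integrated firefly luciferase in P. falciparum. Red cells, 2% hematocrit and 0.05% parasitemia final, were cultured with compound through two parasite generations (96 hours) at 37 C, 5% CO2.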
SARS PLP yeast = SARS-CoV PLP inhibition in yeast; Potency, µM (titrated, usually from 32.9 µM), inactives show at the top dose activity, positive = growth rescue, usual class: activators; S. cerevisiae expressing SARS-CoV PLpro, growth rescue; AID 485353; 0.19% of 330,000 active; further: potency means the concentration at half of the fitted maximal effect; 0% is about no effect; nearly all actives have a fitted effect of over 55% in size
Shiga toxin inh = blocks Shiga toxin action in Vero cells; AID 2315; inhibition, % at 38.7 µM; 9.2% of 290,000 active; Vero cells, Shiga toxin protein synthesis inhibition reporter; in the data active means inhibition mostly above about 28%, no sharp cut-off; inactive means mostly below about 43%; further: 0% is about no effect
An asterisk follows results filed as active; ? = inconclusive; · = not tested or not shown. Unless noted, the call rests on the fitted dose curve.

SMILES	Cycloheximide cs	NS1 inh	Pf growth 48h	Pf growth 96h	SARS PLP yeast	Shiga toxin inh
COc1ccc(S(=O)(=O)N2CCN(C(=O)COc3ccc(C)c(C)c3)CC2)cc1OC	1	0%	10µM*	1%	1%	-6
Cn1c(=O)c2c(ncn2CC(=O)OCC(=O)c2ccc(F)c(F)c2)n(C)c1=O	-2	15%	0%	?	-4%	-5
COCCC(=O)N1CCCC(CCC(=O)NCc2ccc(F)c(F)c2)C1 (configuration not stated)	17*	0%	-3%	-15%	-1%	79*
COC(=O)C(CO)Nc1ncnc2onc(-c3ccc(F)cc3)c12 (configuration not stated)	-3	-4%	·	?	0%	2
CN(CC(=O)Nc1cccc(F)c1)C(=O)c1cc(S(=O)(=O)N2CCCCC2)ccc1N1CCOCC1	·	·	?	?	-3%	·
N#Cc1ccc(CSc2nnc(-c3cccs3)n2-c2ccccc2)cc1	-1	-50%	?	17µM*	0%	-18
COc1cc(/C=N/NC(=S)NC(C)C)ccc1OCC(=O)Nc1c(C)cc(C)cc1C	2	?	12µM*	13µM*	8%	18
Cc1cc(C(=O)Nc2c(C)nn(Cc3c(Cl)cccc3Cl)c2C)no1	0	7%	36%	1%	-1%	7
Cc1ccc(CNC(=O)CSc2n[nH]c(N)n2)cc1	-2	3%	21%	?	-4%	-7
Cc1ccc(S(=O)(=O)N2C(=O)CCC2C(=O)O/N=C(\N)c2cccc([N+](=O)[O-])c2)cc1 (configuration not stated)	-1	-18%	0%	?	-8%	-3
CN1CCN(S(=O)(=O)c2ccc(Oc3ccc(F)c(Cl)c3)nc2)CC1	-7	-1%	4%	30%	-1%	8
Cc1ccccc1C(=O)Nc1nnc(CC(=O)N/N=C/c2ccco2)s1	4	-9%	4%	0%	-2%	-5
COc1ccccc1CC(=O)NCCN1CCCCC1	0	5%	2%	3%	-2%	-9
CCNC(=S)NNC(=O)c1nn(C)c(C)c1Cl	26	·	22%	-2%	0%	82*
O=C(O)c1[nH]c2ccccc2c1C(c1ccccc1)c1c(C(=O)O)[nH]c2ccccc12	0	?	27%	?	11%	0
O=C(NCc1cccc(Cl)c1)C1CCC(=O)N(CC2CCCCC2)C1 (configuration not stated)	-1	7%	13%	15µM*	6%	-19
COc1ccc(-c2[nH]ncc2CN(C)CCCN2CCOCC2)cc1F	0	4%	-13%	?	0%	11
O=C(COc1ccc(Br)cc1)NCC1COc2ccccc2O1 (configuration not stated)	·	·	-2%	-12%	-12%	·
N=C(N)CCNC(=O)[C@@H]1CCC(N)=N1	·	-1%	·	·	·	·
CCCOc1ccc(C(C)=O)cc1CSc1nc(O)cc(=O)[nH]1	9	?	·	0.93µM*	11%	2
Cc1nn(Cc2c(Cl)cccc2Cl)c(C)c1NC(=O)c1cc(C(C)C)on1	-4	-12%	·	9.3µM*	18%	-9
CC(OC(=O)CCNS(=O)(=O)c1cccs1)C(=O)Nc1ccc(S(N)(=O)=O)cc1 (configuration not stated)	·	·	-18%	20%	1%	·
CC1CN(C(=O)c2c(Br)cnn2C)CC(C)O1 (configuration not stated)	-1	1%	14%	42%	17%	-6
Cc1cc(C(=O)Nc2ccncc2)c2ccccc2n1	7	-21%	?	13µM*	-4%	-9
Cc1nn(C)c(C)c1S(=O)(=O)N1CCC(C(=O)NC2CCCCC2)CC1	-4	-5%	5%	9.3µM*	3%	9
SMILES	Cycloheximide cs	NS1 inh	Pf growth 48h	Pf growth 96h	SARS PLP yeast	Shiga toxin inh
CCOC(=O)c1nc(NNC(C)=O)sc1C	-1	·	13%	3%	0%	0
C=CCN1C(=O)c2ccccc2Sc2ccc(C(=O)NC(C)C)cc21	1	0%	-17%	-10%	-1%	-1
COC(=O)[C@H](C(C)C)N(Cc1ccccc1)S(=O)(=O)CCN1CCN(c2ccccc2)CC1	·	·	·	·	-27%	·
CCC(C)N(C(=O)Cn1cnc2c1c(=O)n(C)c(=O)n2C)C1CCS(=O)(=O)C1 (configuration not stated)	·	·	9%	5%	-5%	·
Cc1cc(-n2c(C)cc(C(=O)CSc3nnc4sc5ccccc5n34)c2C)no1	24*	-8%	-10%	33%	5%	87*
CC1=NC(=O)C(N=Nc2cccc(O)c2)N1c1ccccc1 (configuration not stated)	27*	-6%	·	99%	-4%	55*
O=C(N/N=C/C=C\c1ccccc1[N+](=O)[O-])c1ccccn1	61*	-21%	110%	91%	-20%	75*
CC(C)N(C(=O)COC(=O)[C@@H]1CC(O)CN1S(=O)(=O)c1ccc(C(C)(C)C)cc1)C(C)C (some centres not stated)	-1	·	4.1µM*	6.6µM*	3%	41
CC(C)(C)c1ccc(C(=O)NCCC(=O)Nc2ccc3c(c2)OCCO3)cc1	·	·	?	-6%	0%	·
COc1ccc(NC(=O)n2ncc3cc(Cl)ccc32)cc1OC	47*	-3%	65%	-83%	-7%	56*
C/C(=N\NC(=O)c1ccc(-c2ccccc2)cc1)c1cccc(N)c1	10	5%	1%	1%	-3%	21
C=CCc1cc(C(=O)N2CCCCC2)ccc1O	9	-5%	?	17%	2%	-8
CCc1ccc(NC(=O)CC2C(=O)N(c3ccc(C)cc3)C(=O)N2C2CC2)cc1 (configuration not stated)	0	-4%	?	?	0%	-2
CCCc1ccc(C(=O)NC(=O)c2ccccc2O)cc1	23*	-83%	0.066µM*	0.37µM*	-7%	19
CCOc1ccc2nc(SC3CC(=O)N(c4ccc(C)cc4)C3=O)sc2c1 (configuration not stated)	2	8%	18%	-11%	-16%	-5
COc1ccc(Nc2ncc(C(=O)N3CCN(Cc4ccccc4)CC3)c3ccccc23)cc1	1	-69%	?	?	-9%	-6
Cn1ncc([N+](=O)[O-])c1C(=O)Nc1ccc2c(c1)OCCO2	33*	-4%	56%	0%	0%	54*
O=C1c2cnccc2CN1Cc1ccccc1	8	1%	41%	3.3µM*	-4%	2
CC/C(=N/Nc1ccccc1C)c1cnnc(SC)n1	1	-22%	4.1µM*	2.3µM*	-37%	-6
O=C(N/N=C/c1cccc(OC(=O)c2ccco2)c1)c1ccc(F)cc1	64*	12%	168%	72%	-10%	26*
CC1(C)C(=O)N(c2ccccc2)C1c1ccccc1O (configuration not stated)	-5	-6%	?	35%	0%	-1
Cc1c(C)c2ccc(OCC(=O)Nc3ccccn3)c(C)c2oc1=O	22*	-3%	-19%	1%	-19%	35*
Cc1ccc(S(=O)(=O)N2CCCC(C(=O)N(Cc3cccs3)C3CC3)C2)cc1 (configuration not stated)	6	-2%	5.2µM*	13µM*	-11%	11
